# Calls of active or inactive are those of the source. The calls were made as follows: active = hit-call score of the fitted dose curve at least 0.9, where 1 is the maximum; inactive = score below 0.9.
# Read-out: solute carrier (SLC22A1), SLC22A1 (gene 6580)
# Assay: LTEA_HepaRG_SLC22A1: Life Technologies and Expression Analysis (LTEA) Assay for solute carrier (SLC22A1) using HepaRG (AID 2283524);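 as to AC50: differentiated human HepaRG liver cells in serum-free induction medium; TaqMan qRT-PCR normalized to ACTB GAPDH and POLR2A housekeeping genes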
# Conditions: mRNA level, 48 h; actives raise or lower the signal
# Method in brief: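 Transcript level of SLC22A1 quantified by qRT-PCR (normalized to three housekeeping genes) after 48 h chemical exposure of HepaRG cells, eight concentrations up to 100 µM, half-log steps, 0.5% DMSO vehicle. Gain or loss relative to DMSO fitted bidirectionally.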
Compound,AC50,outcome
CCC(=O)Nc1ccc(Cl)c(Cl)c1,50 µM (active),
CNC(=O)Oc1cccc2c1OC(C)(C)O2,,inactive
CCCCOC(=O)[C@@H](C)Oc1ccc(Oc2ccc(C#N)cc2F)cc1,,inactive
CC(C)[C@H](C(=O)O[C@H](C#N)c1cccc(Oc2ccccc2)c1)c1ccc(Cl)cc1,,inactive
C#CCC1=C(C)C(OC(=O)C2C(C=C(C)C)C2(C)C)CC1=O (stereo not drawn),74.1 µM (active),
CCOP(=S)(OCC)Oc1ccc([N+](=O)[O-])cc1,,inactive
CSC1=N[C@@](C)(c2ccccc2)C(=O)N1Nc1ccccc1,34.2 µM (active),
CN(C)C(=O)Nc1cccc(C(F)(F)F)c1,,inactive
CC(COc1ccc(Oc2ccccc2)cc1)Oc1ccccn1 (stereo not drawn),12.1 µM (active),
CCc1cccc(C)c1N(C(=O)CCl)C(C)COC (stereo not drawn),,inactive
CCC(=NOC/C=C/Cl)C1=C(O)CC(C2CCOCC2)CC1=O (stereo not drawn),,inactive
CCOP(=S)(OCC)SCCSCC,,inactive
CCC(CC)Nc1c([N+](=O)[O-])cc(C)c(C)c1[N+](=O)[O-],,inactive
CN(C)NC(=O)CCC(=O)O,,inactive
CCOP(=S)(OCC)Oc1cc(C)nc(C(C)C)n1,,inactive
CC(Oc1cccc(Cl)c1)C(=O)O (stereo not drawn),,inactive

# Read-out: Pyruvate Dehydrogenase Kinase 4 (PDK4), PDK4 (gene 5166)
# Assay: LTEA_HepaRG_PDK4: Life Technologies and Expression Analysis (LTEA) Assay for Pyruvate Dehydrogenase Kinase 4 (PDK4) using HepaRG (AID 2283525)
# Conditions: mRNA level, 48 h; actives raise or lower the signal
# Method in brief: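 Readout is qRT-PCR of PDK4 transcript, normalized to three housekeeping genes, with bidirectional fitting against 0.5% DMSO vehicle. Differentiated HepaRG cells were treated 48 h in serum-free induction medium, duplicate wells, eight-point half-log series topping at 100 uM.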
Compound,AC50,outcome
CCOP(=O)(SC(C)CC)N1CCSC1=O (stereo not drawn),21.7 µM (active),
CCCSP(=O)(OCC)Oc1ccc(Br)cc1Cl (stereo not drawn),,inactive
CSc1nnc(C(C)(C)C)c(=O)n1N,,inactive
Cc1ccn2nc(S(=O)(=O)Nc3c(F)cccc3F)nc2n1,,inactive
CC(C)=CC1C(C(=O)OCN2C(=O)C3=C(CCCC3)C2=O)C1(C)C (stereo not drawn),,inactive
FC(F)C(F)(F)OCC(Cn1cncn1)c1ccc(Cl)cc1Cl (stereo not drawn),12 µM (active),
CC(C1CC1)C(O)(Cn1cncn1)c1ccc(Cl)cc1 (stereo not drawn),,inactive
Cc1cc(C2CC2)nc(Nc2ccccc2)n1,,inactive
COc1cccc(C(=O)NN(C(=O)c2cc(C)cc(C)c2)C(C)(C)C)c1C,69.7 µM (active),
C[N+]1(C)CCCCC1,,inactive
CC[C@H](C)[C@H]1O[C@]2(C=C[C@@H]1C)C[C@@H]1C[C@@H](C/C=C(\C)[C@@H](O[C@H]3C[C@H](OC)[C@@H](O[C@H]4C[C@H](OC)[C@@H](NC)[C@H](C)O4)[C@H](C)O3)[C@@H](C)/C=C/C=C3\CO[C@@H]4[C@H](O)C(C)=C[C@@H](C(=O)O1)[C@]34O)O2,91.9 µM (active),
COP(=O)(OC)C(O)C(Cl)(Cl)Cl (stereo not drawn),,inactive
S=C1NCCN1,,inactive
CCNc1nc(Cl)nc(NC(C)(C)C#N)n1,,inactive
CON=C(C(=O)OC)c1ccccc1CON=C(C)c1cccc(C(F)(F)F)c1,,inactive
CCCCOC(=O)c1ccccc1C(=O)O,,inactive
Nc1nc(N)nc(NC2CC2)n1,,inactive
C[Si](Cn1cncn1)(c1ccc(F)cc1)c1ccc(F)cc1,,inactive

Compound,AC50,outcome
CNC(=O)ON=C(SC)C(=O)N(C)C,,inactive
COc1cc(OC)nc(Sc2cccc(Cl)c2C(=O)O)n1,,inactive
CCC(=O)Nc1ccc(Cl)c(Cl)c1,,inactive
CNC(=O)Oc1cccc2c1OC(C)(C)O2,,inactive
CCCCOC(=O)[C@@H](C)Oc1ccc(Oc2ccc(C#N)cc2F)cc1,49.8 µM (active),
CC(C)[C@H](C(=O)O[C@H](C#N)c1cccc(Oc2ccccc2)c1)c1ccc(Cl)cc1,,inactive
C#CCC1=C(C)C(OC(=O)C2C(C=C(C)C)C2(C)C)CC1=O (stereo not drawn),9.87 µM (active),
CCOP(=S)(OCC)Oc1ccc([N+](=O)[O-])cc1,,inactive
CSC1=N[C@@](C)(c2ccccc2)C(=O)N1Nc1ccccc1,12.7 µM (active),
CN(C)C(=O)Nc1cccc(C(F)(F)F)c1,,inactive
CC(COc1ccc(Oc2ccccc2)cc1)Oc1ccccn1 (stereo not drawn),25.4 µM (active),
CCc1cccc(C)c1N(C(=O)CCl)C(C)COC (stereo not drawn),,inactive
CCC(=NOC/C=C/Cl)C1=C(O)CC(C2CCOCC2)CC1=O (stereo not drawn),,inactive
CCOP(=S)(OCC)SCCSCC,,inactive
CCC(CC)Nc1c([N+](=O)[O-])cc(C)c(C)c1[N+](=O)[O-],,inactive
CN(C)NC(=O)CCC(=O)O,,inactive
CCOP(=S)(OCC)Oc1cc(C)nc(C(C)C)n1,,inactive
CC(Oc1cccc(Cl)c1)C(=O)O (stereo not drawn),,inactive

# Read-out: NAD(P)H dehydrogenase [quinone] 1 (NQO1), NQO1 (gene 1728)
# Assay: LTEA_HepaRG_NQO1: Life Technologies and Expression Analysis (LTEA) Assay for NAD(P)H dehydrogenase [quinone] 1 (NQO1) using HepaRG (AID 2283526)
# Conditions: mRNA level, 48 h; actives raise or lower the signal
# Method in brief: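 qRT-PCR read-out (Fluidigm TaqMan), normalized to three housekeeping genes, after 48 h chemical exposure of HepaRG cells. Concentrations: eight points, top 100 uM, half-log steps, 0.5% DMSO vehicle. Gain or loss of signal fitted relative to DMSO.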
Compound,outcome,AC50
CCOP(=O)(SC(C)CC)N1CCSC1=O (stereo not drawn),inactive,
CCCSP(=O)(OCC)Oc1ccc(Br)cc1Cl (stereo not drawn),inactive,
CSc1nnc(C(C)(C)C)c(=O)n1N,inactive,
Cc1ccn2nc(S(=O)(=O)Nc3c(F)cccc3F)nc2n1,inactive,
CC(C)=CC1C(C(=O)OCN2C(=O)C3=C(CCCC3)C2=O)C1(C)C (stereo not drawn),inactive,
FC(F)C(F)(F)OCC(Cn1cncn1)c1ccc(Cl)cc1Cl (stereo not drawn),inactive,
CC(C1CC1)C(O)(Cn1cncn1)c1ccc(Cl)cc1 (stereo not drawn),inactive,
Cc1cc(C2CC2)nc(Nc2ccccc2)n1,inactive,
COc1cccc(C(=O)NN(C(=O)c2cc(C)cc(C)c2)C(C)(C)C)c1C,inactive,
C[N+]1(C)CCCCC1,inactive,
CC[C@H](C)[C@H]1O[C@]2(C=C[C@@H]1C)C[C@@H]1C[C@@H](C/C=C(\C)[C@@H](O[C@H]3C[C@H](OC)[C@@H](O[C@H]4C[C@H](OC)[C@@H](NC)[C@H](C)O4)[C@H](C)O3)[C@@H](C)/C=C/C=C3\CO[C@@H]4[C@H](O)C(C)=C[C@@H](C(=O)O1)[C@]34O)O2,,31.7 µM (active)
COP(=O)(OC)C(O)C(Cl)(Cl)Cl (stereo not drawn),inactive,
S=C1NCCN1,inactive,
CCNc1nc(Cl)nc(NC(C)(C)C#N)n1,inactive,
CON=C(C(=O)OC)c1ccccc1CON=C(C)c1cccc(C(F)(F)F)c1,inactive,
CCCCOC(=O)c1ccccc1C(=O)O,inactive,
Nc1nc(N)nc(NC2CC2)n1,inactive,
C[Si](Cn1cncn1)(c1ccc(F)cc1)c1ccc(F)cc1,inactive,

Compound,outcome,AC50
CNC(=O)ON=C(SC)C(=O)N(C)C,inactive,
COc1cc(OC)nc(Sc2cccc(Cl)c2C(=O)O)n1,inactive,
CCC(=O)Nc1ccc(Cl)c(Cl)c1,inactive,
CNC(=O)Oc1cccc2c1OC(C)(C)O2,inactive,
CCCCOC(=O)[C@@H](C)Oc1ccc(Oc2ccc(C#N)cc2F)cc1,inactive,
CC(C)[C@H](C(=O)O[C@H](C#N)c1cccc(Oc2ccccc2)c1)c1ccc(Cl)cc1,inactive,
C#CCC1=C(C)C(OC(=O)C2C(C=C(C)C)C2(C)C)CC1=O (stereo not drawn),inactive,
CCOP(=S)(OCC)Oc1ccc([N+](=O)[O-])cc1,inactive,
CSC1=N[C@@](C)(c2ccccc2)C(=O)N1Nc1ccccc1,inactive,
CN(C)C(=O)Nc1cccc(C(F)(F)F)c1,inactive,
CC(COc1ccc(Oc2ccccc2)cc1)Oc1ccccn1 (stereo not drawn),inactive,
CCc1cccc(C)c1N(C(=O)CCl)C(C)COC (stereo not drawn),inactive,
CCC(=NOC/C=C/Cl)C1=C(O)CC(C2CCOCC2)CC1=O (stereo not drawn),inactive,
CCOP(=S)(OCC)SCCSCC,inactive,
CCC(CC)Nc1c([N+](=O)[O-])cc(C)c(C)c1[N+](=O)[O-],inactive,
CN(C)NC(=O)CCC(=O)O,inactive,
CCOP(=S)(OCC)Oc1cc(C)nc(C(C)C)n1,inactive,
CC(Oc1cccc(Cl)c1)C(=O)O (stereo not drawn),inactive,

# — PubChem BioAssay (EPA / NIEHS)
